From PubChem BioAssay (NCATS)
Results filed as inconclusive are left out. A number with no mark means an inactive call. Calls come from the whole dose curve; as a rule, active = well fitted curve in the direction sought with a large enough effect; inconclusive = small, poorly fitted or top-dose-only effect, or another doubt; inactive = no such curve, though single readings can be large or run the other way.

experiment: HPAF-II 12hr Apoptosis Induction qHTS against the NCATS CANVASS Library (AID 1347358); details: HPAF-II caspase-3/7 Caspase-Glo luminescence; series mostly up to 46.1 µM; caspase activation: at the top concentration; note: 0% is about no effect
Source text: Natural products and their derivatives continue to be wellsprings of nascent therapeutic potential. However, many laboratories have limited resources for biological evaluation, leaving their previously isolated or synthesized compounds largely or completely untested. To address this issue, the Canvass library of natural products was assembled (https://tripod.nih.gov/canvass), in collaboration with academic and industry researchers, for quantitative high-throughput screening (qHTS) across a diverse set of cell-based and biochemical assays. The pure (>85% purity by liquid chromatography/mass spectrometry [LC/MS]) Canvass library of 346 natural products were submitted by 45 academic laboratories and companies around the world. We collected pure natural products to circumvent deconvolution and structure elucidation due to time and resource limitations. The library was formatted into 1536-well plates and evaluated in 50 qHTS (in an 11-pnt concentration series) bioassays with broad scope of disease-relevant mechanisms. The resulting data set from 50 different assays was then systematically analyzed to identify overall trends and specific natural products with interesting biological activities. Reported herein are the results of each individual qHTS and their corresponding assay protocol. The Caspase-Glo (R) (Promega) is a homogeneous, luminescent assay that measures caspase activity. The detection substrate contains tetrapeptide sequence DEVD in an "add-mix-measure" format. The reagent generates a luminescent signal produced by a thermostable luciferase. The luminescence is proportional to the amount of caspase activity in the assay reaction. National Center for Advancing Translational Sciences (NCATS), Rockville, MD National Institute of Health (NIH), Bethesda, Maryland
Cancer Cell Apoptosis Assay 1. In a 1536 well, white solid bottom tissue culture plates (Corning 7494), HPAF-II cancer cells in DMEM + 10% FBS + 1% P/S media were dispensed in each well at a final concentration of 500 cells / well (5uL volume) using the Multidrop Combi (Thermo Fisher Scientific) dispenser. 2. Compounds were pin transferred (~23nL volume) via Wako Pin-tool (Wako Automation, Richmond VA) equipped with a 1536 pin head. The assay plates were treated with compounds in a concentration series with a final concentration range of 0.17nM to 103uM. 3. Doxorubicin was used as a control in a 16pnt titration (1mM; 1:2 dilution; 16-points; n = 2; column 3, rows 1 - 32) and was pin transferred via Wako Pin-tool equipped with a 1536 pin head. The final concentration range of doxorubicin is 0.1nM - 4uM. 4. The assay plates were incubated for 12 hours at 37 degrees C/5% CO2/95% Rh. 5. 3uL Caspase-Glo 3/7 (R) (Promega) detection reagent was then added to the assay plates (columns 2 - 48, rows 1 - 32) and incubated at room temperature, covered from light, for 15 min. 6. Luminescence signal was acquired via the ViewLux plate reader (PerkinElmer) using a clear filter, 20 second exposure and 2x binning settings.

| Compound | caspase activation |
| --- | --- |
| CO[C@@H](/C=C/CC/C=C/C(=O)O)[C@@H](O)[C@H](C)/C=C(\C)[C@@H](O)[C@H](C)C(=O)CCCC1CC(=O)NC(=O)C1 | -0.811% |
| CNCCc1c[nH]c2ccccc12 | -2.21% |
| COC(=O)C1=C2Nc3ccccc3[C@@]23CCN2CC(C(C)=O)C1C[C@H]23 (stereo not given in full) | -1.41% |
| CCN1C[C@]2(C)CC[C@H](O)[C@]34C1C(C[C@H]23)[C@@]12CC[C@H](CC14)[C@](O)(COC(=O)c1ccc(OC)c(OC)c1)[C@H]2O (stereo not given in full) | 4.23% |
| COc1ccc2c(c1)[nH]c1c(C)nccc12 | 6.31% [at 91.4 µM] |
| CO[C@@H](/C=C/CC/C=C/C(=O)O)[C@@H](O)[C@H](C)[C@@H](O)/C(C)=C/[C@H](C)C(=O)CCCC1CC(=O)NC(=O)C1 | 5.91% |
| COc1ccc2c3c([nH]c2c1)C(C)=NCC3 | 4.79% |
| CC1=CC2CC[C@@H]3[C@@H](C)C[C@H](C)[C@@H](C1)N23 (stereo not given in full) | 3.29% |
| CNCCc1ccc(O)cc1 | 0% |
| NCCc1ccccc1 | -0.49% |
| c1ccc2c3c([nH]c2c1)CNCC3 | 2.89% |
| CCN1C[C@]2(C)CC[C@@H](O)[C@]34C1[C@H](C[C@H]23)C12CCC(CC14)[C@](O)(CO)[C@H]2O (stereo not given in full) | -2.17% |
| O=C(c1ccccc1O)c1[nH]c(Cl)c(Cl)c1-n1c(C(=O)c2ccccc2O)cc(Cl)c1Cl | -1.84% |
| CO[C@H](c1ccccc1)[C@H]1NC(=O)C(C)NC(=O)C(C[C@@H](C)CO)N(C)C(=O)[C@@H](C(O)c2cn(C(C)(C)C3CO3)c3ccccc23)NC(=O)C(C(C)C=C(C)C)NC(=O)C(CC(C)C)N(C)C(=O)C(C(C)C)NC1=O (stereo not given in full) | -1.21% [at 27.5 µM] |
| C/C=C1/CN2CC[C@]34C(=Nc5ccccc53)[C@@H]2C[C@@H]1[C@H]4C(=O)OC | -2.48% [at 91.4 µM] |
| C[C@]12CC(O)C3[C@@H](CCC4C[C@@H](O)CC[C@@]43CO)[C@@]1(O)CCC2C1=CC(=O)OC1 (stereo not given in full) | 1.98% |
| CN(C)Cc1c[nH]c2ccccc12 | 10.5% |
| C=C1[C@@H](C)[C@H]2[C@H](Cc3ccccc3)NC(=O)[C@]23OC(=O)/C=C/[C@H](O)CCC[C@@H](C)C/C=C/[C@H]3[C@@H]1O | 0.471% |
| CC[C@@H]1CN2CC[C@@]3(O)C(=Nc4cccc(OC)c43)[C@@H]2C[C@@H]1/C(=C\OC)C(=O)OC | 4.06% |
| CCCC[C@@H]1CC[C@H]2CCCC(CCC)N12 (stereo not given in full) | 3.06% |
| CC1=CC(=O)C2=C(C)C[C@H](O)[C@@H]3[C@H](OC(=O)[C@@H]3C)[C@@H]12 | -2.33% |
| COc1ccc(C23Oc4cc(OC)cc(OC)c4[C@](O)([C@H](c4ccccc4)C2C(=O)NCCCCNC(=O)c2ccccc2)[C@@H]3O)cc1 (stereo not given in full) | 4.81% |
| CC[N@@+]1([O-])C[C@]2(C)CC[C@@H](O)[C@@]34C5C[C@H]6CC[C@@]5(C(C[C@H]23)C41)[C@H](O)[C@@]6(O)CO (stereo not given in full) | 0.781% |
| CNCCc1ccccc1 | -2.49% |
| CCCCC[C@@H]1OC(=O)[C@@H](C)N(C)C(=O)[C@H](CCCCC)OC(=O)C(C)N(C)C(=O)[C@H](CCCCC)OC(=O)[C@@H](C)N(C)C(=O)[C@H](CCCCC)OC(=O)C(C)N(C)C1=O (stereo not given in full) | 2.06% |
| CCC(=O)CCCCC[C@@H]1NC(=O)[C@H]2CCCCN2C(=O)[C@H]([C@@H](C)CC)NC(=O)[C@H](Cc2cn(OC)c3ccccc23)NC1=O | 9.81% |
| CN1C(=O)[C@]23CC4C(C)(C)[C@@]5(C[C@@]41CN2CC[C@@]3(C)O)C(=O)Nc1c5ccc2c1OC=CC(C)(C)O2 (stereo not given in full) | 4.29% |
| CC(=O)N[C@H]1CCN2CCC[C@H]12 | -6.12% [at 103 µM] |
| CCC[C@H]1CC[C@H]2[C@H](C)CCC[C@H]2N1 | 0.915% |
| CC=C1CN(C=O)[C@H]2C[C@@H]1[C@@H](C(=O)OC)[C@@]13CCOC21Nc1ccccc13 (stereo not given in full) | 4.16% |
